Assay outcomes deposited in PubChem BioAssay by several laboratories.
Mdm2 MdmX PPI – inhibitors of human Mdm2/MdmX interaction. SaOS-2 split-luciferase Mdm2/MdmX complementation, luminescence. O15151+Q00987. AID 485346. 3% of 330,000 active. inhibition, % at 8 µM;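 active means inhibition of at least 50% at 8 µM in the primary screen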
Target sequence (O15151 whole entry, looked up): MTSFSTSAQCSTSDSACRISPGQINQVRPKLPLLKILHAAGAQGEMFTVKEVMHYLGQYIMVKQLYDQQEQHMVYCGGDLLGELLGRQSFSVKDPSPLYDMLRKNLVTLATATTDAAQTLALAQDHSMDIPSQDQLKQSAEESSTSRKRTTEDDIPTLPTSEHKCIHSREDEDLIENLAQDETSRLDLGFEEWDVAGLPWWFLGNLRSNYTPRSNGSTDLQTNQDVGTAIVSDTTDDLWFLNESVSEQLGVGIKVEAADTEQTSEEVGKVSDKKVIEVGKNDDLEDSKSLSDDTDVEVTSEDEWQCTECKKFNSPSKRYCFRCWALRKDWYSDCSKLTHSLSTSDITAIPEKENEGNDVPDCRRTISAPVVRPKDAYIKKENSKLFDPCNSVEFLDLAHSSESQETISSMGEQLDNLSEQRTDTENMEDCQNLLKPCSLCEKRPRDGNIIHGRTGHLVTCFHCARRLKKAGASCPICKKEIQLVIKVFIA
Target sequence (Q00987 whole entry, looked up): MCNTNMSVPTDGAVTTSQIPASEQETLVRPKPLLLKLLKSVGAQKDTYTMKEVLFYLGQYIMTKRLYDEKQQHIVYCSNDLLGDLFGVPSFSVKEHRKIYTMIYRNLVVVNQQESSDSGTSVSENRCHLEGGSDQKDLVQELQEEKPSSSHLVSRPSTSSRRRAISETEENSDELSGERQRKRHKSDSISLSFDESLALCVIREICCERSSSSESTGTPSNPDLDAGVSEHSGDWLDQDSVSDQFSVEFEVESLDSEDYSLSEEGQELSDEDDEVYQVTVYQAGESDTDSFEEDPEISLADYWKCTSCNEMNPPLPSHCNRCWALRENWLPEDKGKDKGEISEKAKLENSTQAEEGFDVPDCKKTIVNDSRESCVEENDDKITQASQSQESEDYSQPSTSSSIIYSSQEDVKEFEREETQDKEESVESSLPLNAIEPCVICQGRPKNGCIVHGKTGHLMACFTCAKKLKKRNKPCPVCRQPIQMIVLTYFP
Beta apoptosis – beta cell apoptosis inhibition | INS-1E cytokine-induced death, ATP luminescence, 48 h; percent of positive-control rescue, neutral wells zero | protection from apoptosis, % (no concentration beside the values) | 0.8% of 300,000 active | AID 435005;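 active means Every replicate reaches about 75%, or at least half do and their mean reaches it too, limit read from the data; inconclusive means At least half of replicates reach the limit but their mean does not; inactive means Under half of replicates reach the limit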;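 further: higher means more ATP so stronger rescue from cytokine killing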
CSC inhib – blocks cancer stem cells | 1.1% of 300,000 active | inhibition, % at 7.5 µM | cancer stem cell-like cells viability, luminescence; in the data active means inhibition above about 75%; inconclusive means no clear call, values can overlap the other calls; tested in HMLE shEcad cells
PP5 primary – PP5 (human) phosphatase inhibition. AID 1987. 0.18% of 320,000 active. P53041. purified PP5c, OMFP substrate fluorescence. inhibition, % at 6.7 µM;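 active means inhibition above the campaign's mean inhibition across all tested compounds plus 3 SD, cut at about 9.5% in these data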
PP1 inh – PP1-alpha (human) inhibition in PP5 counter-screen. P62136. purified PP1alpha, OMFP fluorescence. inhibition, % at 6.7 µM. 0.9% of 320,000 active. AID 2235;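 active means inhibition above the mean inhibition of all tested compounds plus 3 SD, computed separately for each screening campaign, cut at about 15% in these data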
Calb FLC – C. albicans growth modulation with fluconazole; C. albicans CaCi-2 (fluconazole-resistant clinical isolate) + fluconazole, Alamar Blue growth, 48 h; growth inhibition, % (test concentration not listed); 0.57% of 300,000 active;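 active means growth inhibition above about 58% in most replicates, limit read from the data, passing the limit was not always enough; inconclusive means exactly half the replicates above a set limit; inactive means most replicates below a set limit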;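 further: all wells also contain fluconazole at 8 µg/ml as a sub-toxic cotreatment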
Of the large screens only hits and unclear results are named; the others gave an inactive call. Only some compounds are listed: those with a hit (about 4.9% of all), similar ones and a draw of the others.

O=C(Nc1ccc(S(=O)(=O)Nc2cnc3ccccc3n2)cc1)c1ccccc1Br	none
COCCCN1C(=O)N(c2ccc(F)cc2)C(=O)C1CC(=O)Nc1ccc(OC)cc1 (configuration not stated)	none (no result: Beta apoptosis)
COc1cccc(CNC(=O)CS(=O)(=O)Cc2nc(-c3ccc(C)cc3)oc2C)c1OC	none (no result: CSC inhib)
C#CCOCCOCCOCCNc1nc(N2CCN(C(=O)CCCCCCCCCCNC(=O)[C@H](CO)n3cc(CCCSC)nn3)CC2)nc(N2CCN(C(=O)CCCCCCCCCCNC(=O)[C@@H]([C@H](C)O)n3cc(C)nn3)CC2)n1	PP1 inh 31 (no result: Calb FLC)
CC(C)OC(=O)Cn1nc(C(c2ccccc2)c2ccccc2)oc1=O	none
O=[N+]([O-])c1ccc(Nc2nc(N/N=C/c3cccc(F)c3)nc(N3CCCC3)n2)cc1	none
O=C(COC(=O)c1cc(S(=O)(=O)N2CCCCC2)ccc1N1CCOCC1)c1ccccc1	none
COc1cc(C(=O)OCc2cc(=O)c(O)co2)ccc1OC(F)F	Calb FLC 102
Cc1cccc(NC(=S)N/N=C/c2c[nH]c3ccccc23)c1	CSC inhib 79
COc1cc(C(=O)NCc2nnc(SCC(=O)N3CCCc4ccccc43)o2)cc(OC)c1OC	none
O=C1C(Nc2ccccc2)=C/C(=N/S(=O)(=O)c2cccs2)c2ccccc21	Beta apoptosis 105.2, CSC inhib 112.5 (no result: Mdm2 MdmX PPI)
CC(NC(=O)c1cc(F)c(F)c(F)c1F)c1ccc(-n2ccnc2)cc1 (configuration not stated)	none (no result: Beta apoptosis)
O=c1[nH]c(C2CCN(S(=O)(=O)/C=C/c3ccccc3)CC2)nc2c1nnn2Cc1ccccc1	PP1 inh 15
CCc1ccc(OCc2n[nH]c(=S)n2C(C)CCCC(C)C)cc1 (configuration not stated)	CSC inhib 118
CCCCOc1ccc(OC(=O)c2cccnc2)cc1	none
Cn1cccc1/C=N/NC(=O)CSc1nc2ccccc2[nH]1	none
Cc1ccccc1-c1noc(-c2ccc(O)cc2)n1	CSC inhib 96
CN(C)S(=O)(=O)c1ccc(Nc2nc(C3CC3)nc3c2nnn3Cc2ccccc2Cl)cc1	Beta apoptosis 88 (no result: CSC inhib)
O=S(=O)(c1ccc(F)cc1)N1CCN(c2nc(-c3cccnc3)nc3ccccc23)CC1	PP1 inh 17 (no result: CSC inhib, Calb FLC)
CC(CCC(C)C(C)(C)C)[C@@H]1CC[C@H]2C3C[C@H](OS(O)(=S)=S)[C@H]4C[C@H](OS(O)(=S)=S)[C@@H](OS(O)(=S)=S)C[C@]4(C)[C@H]3CC[C@]12C (some centres not stated) (tested in a mixture with another compound)	CSC inhib 98 (no result: PP5 primary, PP1 inh, Calb FLC)
COc1ccc2sc(N(CCN(C)C)C(=O)/C=C/c3cccs3)nc2c1	none
Cc1cc(N/N=C/c2ccc(F)cc2)nc(NCc2ccccc2)n1	none (no result: Beta apoptosis)
Cc1ccc(S(=O)(=O)NCCSc2nnnn2-c2ccc(C(N)=O)cc2)cc1	none
Cn1nc(-c2ccc(Cl)cc2)c2cc(C(=O)NCCCN3CCCC3)sc21	CSC inhib 81.7
COc1ccc(CNCCNC(=O)c2ccco2)c(OC)c1OC	Calb FLC 91
CCN(C[C@H]1N[C@@](C)(C(=O)OC)[C@H]2C(=O)N(Cc3ccccc3)C(=O)[C@@H]12)C(=O)Nc1ccc(C)cc1	none (no result: PP5 primary, PP1 inh, Calb FLC)
Cc1csc(N2CCCC2c2nc3cc(Cl)c(N4CCCCC4)cc3n2CCCO)n1 (configuration not stated)	none
Cc1[nH]n2c(=O)c3c(nc2c1-c1ccc(Cl)cc1)CCC3	none
Cc1nn(C)c(C)c1CN(Cc1nc(CCC(C)C)no1)C(C)C	Beta apoptosis 94
O=C(NN1C(=O)/C(=C\c2ccc(O)c([N+](=O)[O-])c2)SC1=S)c1ccccc1Cl	PP1 inh 16
O=C(/C=C\Nc1ccc(Cl)cn1)c1ccc(Br)cc1	none
CCOc1ccc(C(=O)Nc2nnc(C3=COCCO3)o2)cc1	none
CCN(CC)CCNC(=O)c1ccc(NC(=O)/C=C/c2cc(OC)c(OC)c(OC)c2)cc1	Calb FLC 66.1 (no result: CSC inhib)
Cc1ccccc1N1CCN(c2ccc(NC(=O)C3CCCCC3C(=O)O)cc2)CC1 (configuration not stated)	CSC inhib 79
CC(C)c1ccc(NC(=O)c2cc(S(=O)(=O)NCC3COc4ccccc4O3)ccc2F)cc1 (configuration not stated)	CSC inhib 123
CC1CCCCN1c1ncnc(N)c1[N+](=O)[O-] (configuration not stated)	none (no result: CSC inhib)
CCc1nc(Nc2cccc(O)c2)c2oc3ccccc3c2n1	none (no result: PP5 primary, PP1 inh)
COC(=O)[C@@]1(Cc2ccc(F)cc2)[C@H]2c3cc(C(=O)N4CCCC4)n(Cc4ccc(C(F)(F)F)nc4)c3C[C@H]2CN1C(=O)c1ccccc1	none
N#C/C(=C/c1cn(-c2ccccc2)nc1-c1cccc(S(=O)(=O)N2CCCC2)c1)C(=O)NCc1ccco1	PP1 inh 15.8
CCC/C=C(\CCC)C(NS(=O)(=O)c1ccc(C(F)(F)F)cc1)c1ccccc1 (configuration not stated)	CSC inhib 102 (no result: Mdm2 MdmX PPI)
O=C(O)c1ccc(/C=C2\SC(=S)N(Nc3ccccc3)C2=O)cc1	Beta apoptosis 91
Nc1cc(OC(=O)c2cccs2)nn1S(=O)(=O)c1ccc(F)cc1	none
COCC1CCN(C(=O)c2cc(COc3cccc4cnccc34)on2)CC1	none
CC(=O)/C=C/n1c(=S)oc2ccccc21	Beta apoptosis 100, Calb FLC inconclusive (no result: Mdm2 MdmX PPI)
O=S(=O)(c1ccc(Cl)c(C(F)(F)F)c1)N1CCN(CC(O)COc2ccccc2F)CC1 (configuration not stated)	none (no result: CSC inhib)
Cc1cc(C(=O)COC(=O)C2=NNC(=O)CC2)c(C)n1-c1ccccc1	none (no result: Beta apoptosis, CSC inhib)
COc1cc(-c2nc(-c3ccc(NC(=O)c4ccc(Br)o4)cc3)no2)cc(OC)c1OC	CSC inhib 77
O=C(Nc1ccccc1)C1=C[C@H](c2csc3ccccc23)C[C@H](OCCCCO)O1	none
CCOCCn1c(=NC(=O)CSCC(=O)N2CCOCC2)sc2cc(OC)ccc21	none
CCCn1c(CC)nc([N+](=O)[O-])c1Sc1ccc(F)cc1	Calb FLC 112.6
CN(Cc1cccc(F)c1)C(=O)c1ccc(S(=O)(=O)N2CCCCCC2)cc1	none (no result: PP5 primary, PP1 inh, Calb FLC)
COc1cccc(-n2c(SCc3cc(=O)oc4cc(O)c(O)cc34)nc3ccccc3c2=O)c1	CSC inhib 100, Calb FLC 106 (no result: Mdm2 MdmX PPI)
O=C(NCc1ccco1)c1cc(-c2ccc3c(c2)OCO3)on1	CSC inhib 82
COC(=O)c1ccc2c(=O)n(-c3ccccc3)c(SCN3C(=O)c4ccccc4C3=O)nc2c1	Beta apoptosis 106
CCCOc1ccc(OCCSc2ncccn2)cc1	PP1 inh 16
Cc1c(Br)cnn1C(C)C(=O)N1CCN(c2ccc(F)cc2)CC1 (configuration not stated)	none (no result: CSC inhib, Calb FLC)
COCCCn1c(=O)c2ccccc2n(Cc2ccc(C)cc2)c1=O	none (no result: Beta apoptosis)
O=C(Nc1ccc(Cl)c(Cl)c1)Nc1ccccc1O	CSC inhib 93.3
COc1ccc(Nc2nc(-c3ccccc3)nc3ccccc23)cc1	none (no result: Beta apoptosis)
Cc1nn(-c2nc3ccccc3[nH]2)c(=O)c2ccccc12	Beta apoptosis 86, CSC inhib 97 (no result: Mdm2 MdmX PPI)
C#CC[N+](C)(C)CCCCCCCC	none
N#Cc1cccc(NC(=O)CSc2ccc3c4c(cccc24)C(=O)c2ccccc2-3)c1	none (no result: Mdm2 MdmX PPI)
Cc1nn(Cc2ccc(Cl)c(Cl)c2)c(C)c1NC(=O)c1cc(-c2ccc3c(c2)OCO3)on1	CSC inhib 81
O=C(CN1C(=O)COc2ccccc21)NCCCN1CCc2ccccc2C1	Calb FLC 101.2
Cc1nnc(NC(=O)C2CCN(S(=O)(=O)c3ccc(F)c(F)c3)CC2)o1	none (no result: PP5 primary, PP1 inh, Calb FLC)
Cc1ccc(C)c(S(=O)(=O)Nc2ccccc2C(=O)Nc2ccccc2N2CCOCC2)c1	none
CC(C)c1onc(C(=O)NCc2ccccc2)c1[N+](=O)[O-]	none
